SMILES strings stand for the structures. Records with an inconclusive call do not appear. Where a call stands in place of a potency, no number is given. The source made the active and inactive calls. Calls come from the whole dose curve; as a rule, active = well fitted inhibition curve with a large enough effect; inconclusive = small, poorly fitted or top-dose-only effect; inactive = flat fitted curve, though single readings scatter.

Calcium and integrin-binding protein 1 (Homo sapiens), sequence (Q99828 whole entry, looked up): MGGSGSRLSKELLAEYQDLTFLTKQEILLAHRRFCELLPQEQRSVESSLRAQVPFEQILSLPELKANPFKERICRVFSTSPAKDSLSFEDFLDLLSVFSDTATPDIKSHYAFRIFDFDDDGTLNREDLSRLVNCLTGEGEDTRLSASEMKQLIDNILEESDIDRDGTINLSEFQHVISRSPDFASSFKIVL

The assay addresses Calcium and integrin-binding protein 1 (Homo sapiens) (UniProt Q99828). Put plainly: Primary qHTS for Identification of Calcium Integrin Binding Protein 1 (CIB1) Competitor (AID 1508620). Note: top concentration of the series differs between compounds. The settings on record: CIB1-GST / FITC-alphaIIb peptide fluorescence polarization; series mostly up to 57.7 µM. In a few lines:
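Fluorescence polarization competition: GST-tagged CIB1 (1 uM final) preincubated with compound 15 min at room temperature, then FITC-labelled alphaIIb peptide (100 nM final) added. After 15 min at room temperature, polarization read at Ex 480/Em 540.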
On the technique in general: qHTS replaces the single test concentration by a dilution series.
As to `C[C@@H]1O[C@@H](O[C@H]2[C@H](O[C@H]3CC[C@@]4(C)C(CC[C@]5(C)C4CC=C4C6CC(C)(C)CC[C@]6(C(=O)O[C@@H]6O[C@H](CO[C@@H]7O[C@H](CO)[C@@H](O[C@@H]8O[C@@H](C)[C@H](O)[C@@H](O)[C@H]8O)[C@H](O)[C@H]7O)[C@@H](O)[C@H](O)[C@H]6O)CC[C@]45C)[C@]3(C)CO)OC[C@H](O)[C@@H]2O)[C@H](O)[C@H](O)[C@H]1O` (some centres undefined), the activity change, negative = inhibition is 2.74% [at 12.4 µM] (inactive). As for `C[C@@H]1O[C@@H](O[C@H]2[C@H](OC(C#N)c3ccc(O)cc3)O[C@H](CO)[C@@H](O)[C@@H]2O)[C@H](O)[C@H](O)[C@H]1O` (some centres undefined), the Potency entry was “inactive”.

On to `C[C@]12CC[C@@H]3c4ccc(O[C@@H]5O[C@H](C(=O)O)[C@@H](O)[C@H](O)[C@H]5O)cc4CC[C@H]3[C@@H]1CCC2=O`, for which the Potency entry was “inactive”. On the same count and under the same terms, under `O=C(/C=C/c1ccccc1)OCC1=CC[C@@H]2C(C(=O)O)=CO[C@@H](O[C@@H]3O[C@H](CO)[C@@H](O)[C@H](O)[C@H]3O)[C@H]12` stands “inactive”; under `CC1(C)C(O)CCC2(C)C1C(O)C=C1COC(=O)C12O` (centres undefined), “inactive”; under `Cn1ccnc1CCOC(c1cc2nccc(C(=O)O)c2[nH]1)c1ccccc1Cl` (centres undefined), “inactive”. On to `CCc1cc2c(=O)c(-c3nc4ccccc4s3)coc2c(CN2CCCCC2)c1O`, for which the Potency result was “inactive”.

On to `CC(c1c[nH]c2ccccc12)C(O)C(=O)O` (centres undefined), for which the Potency entry was “inactive”. Turning to `c1ccc(Cc2ncc3c(n2)CCNCC3)cc1`, the Potency result is “inactive”.

Regarding `CC1(CCC(=O)O)C(=O)C=CC23CC4CC(OC4(C)C2O)C13` (centres undefined), the Potency entry was “inactive”. Same read-out and setting: under `OC[C@H]1O[C@@H](n2cnc3c(NCc4ccc(O)cc4)ncnc32)[C@H](O)[C@@H]1O` stands “inactive”; under `C[C@]1(OC(=O)/C=C/c2ccccc2)C[C@H](O)[C@]2(O)C=CO[C@@H](O[C@@H]3O[C@H](CO)[C@@H](O)[C@H](O)[C@H]3O)C12` (some centres undefined), “inactive”. Same read-out and setting: under `O=C(c1ccc(C#Cc2cccc(F)c2)cn1)N1CC2CC2C1` (centres undefined) stands “inactive”; under `CNC(=O)c1ccc2cc([C@@]3(O)CCn4cncc43)ccc2c1`, “inactive”; under `Cc1nnc(C(C)C)n1C1CC2CCC(C1)N2CC[C@H](NC(=O)C1CCC(F)(F)CC1)c1ccccc1` (some centres undefined), “inactive”. With `O=S(=O)(NC1CCNCC1)c1cc(S(=O)(=O)c2ccccc2)ccc1C(F)(F)F`, the Potency entry was “inactive”. Same read-out and setting: under `O=C1NC(Cc2ccc(O)cc2)C(=O)N2CCCC12` (centres undefined) stands “inactive”. The same measure, in the same setting: under `CC1=C2C=C(CO)C(CO)CCC2(C)CCC1=O` (centres undefined) stands “inactive”; under `C[C@@H](OC(=O)/C=C/c1ccc(O)cc1)C1=C[C@]2(C=C[C@@H]3C(C(=O)O)=CO[C@@H](O[C@@H]4O[C@H](CO[C@@H]5O[C@H](CO)[C@@H](O)[C@H](O)[C@H]5O)[C@@H](O)[C@H](O)[C@H]4O)[C@@H]32)OC1=O`, “inactive”.

As for `COc1cc(/C=C/CO)ccc1O[C@@H]1O[C@H](CO)[C@@H](O)[C@H](O)[C@H]1O`, the Potency result was “inactive”. For `C/C=C(\C)C(=O)O[C@@H]1CC2[C@@H](CC=C3C[C@@H](O[C@H]4C[C@H](OC)[C@H](O[C@H]5C[C@H](OC)[C@H](O[C@H]6C[C@H](OC)[C@H](O[C@H]7C[C@@H](OC)[C@H](O[C@@H]8O[C@H](CO)[C@@H](O)[C@H](O)[C@H]8O)[C@@H](C)O7)[C@@H](C)O6)[C@@H](C)O5)[C@@H](C)O4)CC[C@@]32C)[C@@]2(O)CC[C@H](C(C)=O)[C@@]12C` (some centres undefined), the activity change, negative = inhibition was 0.036% [at 12.4 µM] (inactive). In the case of `COc1cc(O[C@@H]2O[C@H](CO)[C@@H](O)[C@H](O)[C@H]2O)c(CCC(=O)OC[C@H]2O[C@@H](Oc3cc(OC)c(C4OC(=O)C(C)(O)C4O)cc3CCC(=O)O)[C@H](O)[C@@H](O)[C@@H]2O)cc1C1OC(=O)C(C)(O)C1O` (some centres undefined), the Potency result was “inactive”.

As to `Cn1c(=O)c2nc(/C=C/c3cccc(Cl)c3)n(C)c2n(C)c1=O`, the Potency entry was “inactive”. Take `O=C1C[C@@H](c2ccc(O)cc2)Oc2cc(O)ccc21`: the Potency entry is “inactive”.

In the case of `NCCCC[C@H](NC(=O)[C@@H]1Cc2ccccc2CN1C(=O)CCC(=O)c1ccccc1)C(=O)NCC(c1ccccc1)c1ccccc1`, the Potency result is “inactive”. On the same count and under the same terms, under `C[C@@H]1CC[C@]2(C(=O)O)CC[C@]3(C(=O)O)C(=CCC4[C@@]5(C)CC[C@H](O[C@@H]6O[C@@H](C)[C@H](O[C@@H]7O[C@H](CO)[C@@H](O)[C@H](O)[C@H]7O)[C@@H](O)[C@H]6O)C(C)(C)C5CC[C@]43C)C2[C@H]1C` (some centres undefined) stands “inactive”; under `CC12CCC3c4ccc(O)cc4CCC3C1CCC2OC1OC(C(=O)O)C(O)C(O)C1O` (centres undefined), “inactive”.

As for `Nc1nonc1C(=Nc1ccc(F)c(Cl)c1)NO`, the Potency result was “inactive”. For the compound `COC(=O)CC[C@@H](C)[C@H]1CC[C@H]2[C@@H]3CC(=O)[C@H]4C[C@H](OC(C)=O)CC[C@]4(C)[C@H]3CC[C@]12C`, the Potency entry was “inactive”.
